Laboratory results taken from PubChem BioAssay (EPA / NIEHS).
Active and inactive are the calls of the source. The calls were made as follows: active = hit-call score of the fitted dose curve at least 0.9, where 1 is the maximum; inactive = score below 0.9.

Assay: ATG_SREBP_CIS: Attagene CIS-FACTORIAL HepG2 Assay for human Sterol Regulatory Element Binding (SREBP) (AID 2282962)
Conditions: HepG2 Attagene cis-factorial SREBP reporter, mRNA; actives raise or lower the signal
Description: ATG_CIS is a cell-based, multiplexed-readout assay that uses HepG2, a human liver cell line, with measurements taken at 24 hours after chemical dosing in a 24-well plate.ATG_SREBP_CIS is one of 52 assay component(s) measured or calculated from the ATG_CIS assay. It is designed to make measurements of mRNA induction, a form of inducible reporter, as detected with fluorescence intensity signals by Reverse transcription polymerase chain reaction (RT-PCR) and Capillary electrophoresis technology.Data from the assay component ATG_SREBP_CIS was analyzed into 1 assay endpoint. This assay endpoint, ATG_SREBP_CIS, was analyzed with bidirectional fitting relative to DMSO as the negative control and baseline of activity. Using a type of inducible reporter, measures of mRNA for gain or loss-of-signal activity can be used to understand the reporter gene at the transcription factor-level as they relate to the gene SREBF1. Furthermore, this assay endpoint can be referred to as a primary readout, because this assay has produced multiple assay endpoints where this one serves a reporter gene function. To generalize the intended target to other relatable targets, this assay endpoint is annotated to the dna binding intended target family, where the subfamily is basic helix-loop-helix leucine zipper.
Human liver HepG2 cells are transiently transfected with multiple reporter transcription units (MRTUs) in 6-well plates using FuGene 6 reagent (Roche; 3 ml FuGene/1 mg DNA). The MRTU constructs are regulated by a cis-regulating element (promoter). […] A major difference between the CIS and TRANS system is that in CIS activities of endogenous TFs are measured, whereas the TRANS assay evaluates changes in activities of exogenous, chimeric NR-Gal4 proteins. […] At the end of 24 hour incubation, total RNA was isolated using TriZol reagent (Invitrogen). The isolated RNA is then reverse-transcribed using oligo(dT) primer and Mo-MLV reverse transcriptase (Invitrogen) with DNAse I (Ambion) treatment for 30 min. The one-tenth of the produced cDNA was amplified by PCR using Taq DNA polymerase (Invitrogen) and two reporter sequence-specific primers. The PCR products were fluorescently labeled by primer extension with 6-arboxyfluorescein (6-FAM) 5'-labeled reporter sequence-specific primer (2 min at 95 C, 20 s at 68 C and 10 min at 72 C) and these products were digested with 5U of HpaI (New England Biolabs) for 2h at 37 C. The fragments were purified using Qiaquick PCR columns (Qiagen), analyzed on an ABI 3130xL genetic analyzer (Applied Biosystems) with peak positions identified by using a set of X-rhodamine (ROX)-labeled MapMarker1000 molecular weight standards (BioVentures). The raw capillary electrophoresis data was processed using Attagraph software (Attagene).
With CC(=O)OCCC1CCCCC1 the outcome was “inactive”. With C=CC(=O)OCC(Br)CBr (stereo not given) the outcome was “inactive”. For CCCCC/C=C\C/C=C\CCCCCCCC(=O)OC, the outcome was “inactive”. With O=C(O)CCCC[C@@H]1SC[C@@H]2NC(=O)N[C@@H]21 the outcome was “inactive”. For C[C@]12C=CC(=O)C=C1CC[C@@H]1[C@@H]2[C@@H](O)C[C@@]2(C)[C@H]1CC[C@]2(O)C(=O)CO, the outcome was “inactive”. In the case of CC(C)C(=O)C(C)C, the outcome is reported as “inactive”. With C1=Cc2ccccc2C1 the outcome was “inactive”. With Cc1ccc(OC(=O)CC(C)C)cc1 the outcome was “inactive”. With O=c1cc[nH]c(=S)[nH]1 the outcome was “inactive”. For O=c1cc(-c2ccccc2)oc2ccccc12, the outcome was “inactive”. For O=C(/C=C/C=C/c1ccc2c(c1)OCO2)N1CCCCC1, the outcome was “inactive”. In the case of CCOC(=O)NNc1nncc2ccccc12, the outcome is reported as “inactive”. In the case of CCCC(=O)OCc1ccccc1, the outcome is reported as “inactive”. For CNC(=S)N(C)C, the outcome was “inactive”. With C=CC(C)(CCC=C(C)C)OC(=O)CC(C)C (stereo not given) the AC50 was 118 µM (active). In the case of CC(CC=O)CCCC(C)(C)O (stereo not given), the outcome is reported as “inactive”. With CC1=CC[C@H](C(C)C)C=C1 the outcome was “inactive”. For CC1=NC(C)OC1C (stereo not given), the outcome was “inactive”. With Cc1ccc2c(c1)C(=O)c1ccccc1C2=O the outcome was “inactive”. With CO[Si](OC)(OC)c1ccccc1 the outcome was “inactive”. For C=CC(=O)OCCOC(=O)C=C, the outcome was “inactive”. With CCCCC(CC)CCC(CC(C)C)OS(=O)(=O)O (stereo not given) the outcome was “inactive”. With Nc1ccc2cc3ccccc3cc2c1 the outcome was “inactive”. In the case of CC=CC(F)(F)C(F)(F)C(F)(F)F, the outcome is reported as “inactive”. With CC(C)(C)c1ccc(OC(=O)c2ccccc2O)cc1 the outcome was “inactive”. With Oc1ccc(Cl)cc1Cc1cc(Cl)ccc1O the AC50 was 7.54 µM (active). For C=CC(C)(CCC=C(C)C)OC(=O)C(C)C (stereo not given), the outcome was “inactive”. With C=CCOc1c(Br)cc(Br)cc1Br the outcome was “inactive”. For Cc1cc(C)c(C(=O)O)c(C)c1, the outcome was “inactive”. For Cc1cccc(N)n1, the outcome was “inactive”. In the case of CCCNC(=O)NS(=O)(=O)c1ccc(Cl)cc1, the outcome is reported as “inactive”. With CC(C)COC(=O)C=Cc1ccccc1 the outcome was “inactive”. In the case of Cc1cc(C)c(C)c(C)c1, the outcome is reported as “inactive”. In the case of CC(C)c1ccc2cc(C(C)C)ccc2c1, the outcome is reported as “inactive”. With CC/C=C\CCOC(=O)CCCCC the outcome was “inactive”. With COc1ccc([C@@H]2CC(=O)c3c(O)cc(O[C@@H]4O[C@H](CO[C@@H]5O[C@@H](C)[C@H](O)[C@@H](O)[C@H]5O)[C@@H](O)[C@H](O)[C@H]4O)cc3O2)cc1OC the outcome was “inactive”. With CCCCCCCCO[C@@H]1O[C@H](CO)[C@@H](O)[C@H](O)[C@H]1O the outcome was “inactive”. In the case of CCN(CCC#N)c1ccc(N=Nc2c(Cl)cc([N+](=O)[O-])cc2Cl)cc1, the outcome is reported as “inactive”. In the case of CCCCCCCCCCCCCCCC[N+](C)(C)CC, the outcome is reported as “inactive”. For CC(C)c1ccc(C#N)cc1, the outcome was “inactive”.
